Rows were chosen to be rich in hits. Some 8.1% of all compounds tested hit in one or more screens of this group.
Epigenetic reg – Quantitative High-Throughput Screen for Regulators of Epigenetic Control | 0.2% of 280,000 active | murine LDR cells, GFP reporter derepression, 30 h | Potency, µM (doses to about 53.9 µM), for inactives: at the highest dose GFP activation, most hits filed as activators; note: % of control where 0% means no effect; nearly all actives have a fitted effect of over 60% in size
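GFP-positive cell count by laser-scanning cytometry (objects 20–120 um) after 30 h, 37 C compound exposure of murine LDR cells; reporter is CMV-GFP integrated at a silenced locus, inducible by HDAC or DNMT inhibitors.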
RORgamma inh – qHTS for inhibitors of ROR gamma transcriptional activity | Nuclear receptor ROR-gamma (Mus musculus), P51450 | Drosophila S2 Gal4-RORgamma UAS-luciferase reporter, 20 h | Potency, µM (top dose mostly 53.6 µM), for inactives: top-dose activity change, negative = inhibition, most hits filed as inhibitors | 5.4% of 310,000 active; note: % is set by controls: 0 for no effect and ±100 for the full control effect; nearly all actives have a fitted effect of over 60% in size
Target sequence (P51450 whole entry, looked up, the tested form may be a part): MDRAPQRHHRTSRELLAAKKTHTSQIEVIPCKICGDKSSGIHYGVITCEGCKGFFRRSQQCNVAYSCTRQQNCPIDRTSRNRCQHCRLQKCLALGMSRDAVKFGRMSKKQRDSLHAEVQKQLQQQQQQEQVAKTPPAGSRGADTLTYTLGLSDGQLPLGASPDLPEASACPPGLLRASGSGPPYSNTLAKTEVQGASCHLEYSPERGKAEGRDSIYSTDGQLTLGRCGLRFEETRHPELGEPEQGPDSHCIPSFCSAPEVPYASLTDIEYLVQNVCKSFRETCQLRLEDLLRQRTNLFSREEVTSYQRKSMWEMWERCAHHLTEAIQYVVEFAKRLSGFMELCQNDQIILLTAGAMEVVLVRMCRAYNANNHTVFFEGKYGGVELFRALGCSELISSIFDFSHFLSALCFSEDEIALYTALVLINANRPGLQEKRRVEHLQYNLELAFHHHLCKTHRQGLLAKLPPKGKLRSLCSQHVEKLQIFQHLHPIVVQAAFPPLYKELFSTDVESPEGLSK
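Luminescence from a UAS-regulated Photinus luciferase reporter in stably transfected Drosophila Schneider cells is measured; decreased signal marks ROR gamma inhibition. Fusion expression is induced by 700 uM copper sulfate for 20 hr.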
Sfp inh – qHTS Assay for Inhibitors of Bacillus subtilis Sfp phosphopantetheinyl transferase (PPTase) | Potency, µM, for the others: largest response in the series, negative = inhibition, most hits filed as inhibitors | 4'-phosphopantetheinyl transferase ffp (Bacillus subtilis), Q9F4F7 | 3.5% of 310,000 active | Biochemical Sfp PPTase activity, qHTS;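 note: the enzyme is Sfp with the accession as filed and its product quenches rhodamine fluorescence; 0% = enzyme reaction without inhibitor and -100% = no enzyme wells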
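Step 1, compound plus 15 nM Sfp-PPTase, 15 min, room temperature. Step 2, add rhodamine-CoA (5 uM) and BHQ-2-YbbR (12.5 uM). Step 3, read 525/598 nm fluorescence at 0 and 30 min.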
VP16 counter – VP16 counterscreen qHTS for inhibitors of ROR gamma transcriptional activity; Potency, µM (top dose mostly 53.6 µM), for the others: top-dose activity, negative = inhibition, most hits filed as inhibitors; Drosophila S2 Gal4-VP16 UAS-luciferase, luminescence, 20 h; 3.5% of 310,000 active;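 note: Gal4-VP16 expression switched on by copper sulfate through the metallothionein promoter; % is set by controls: 0 for no effect and ±100 for the full control effect; nearly all actives have a fitted effect of over 50% in size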
ClpP mod – qHTS Assay for Activators of ClpP; ATP-dependent Clp protease proteolytic subunit (Bacillus subtilis (strain 168)), P80244; Potency, µM (series often up to 57.5 µM), for the others: at the top dose activity change, negative = active; 1.9% of 340,000 active; AID 651965, 2013; purified B. subtilis ClpP, FRET peptide cleavage, 20 min; active = well fitted falling curve with a large enough effect; inconclusive = small, poorly fitted or top-dose-only effect; inactive = no such curve, though single readings can be large or run the other way; note: the source files actives as falling curves though it sought activators and does not explain the sign; nearly all actives have a fitted effect of over 65% in size
Target sequence (P80244 whole entry, looked up): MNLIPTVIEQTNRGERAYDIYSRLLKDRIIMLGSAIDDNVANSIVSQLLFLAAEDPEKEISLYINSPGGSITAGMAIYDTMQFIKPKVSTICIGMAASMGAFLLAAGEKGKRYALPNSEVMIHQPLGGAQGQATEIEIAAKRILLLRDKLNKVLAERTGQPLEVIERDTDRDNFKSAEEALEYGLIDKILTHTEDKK
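ClpP 10 microg/mL final, pH 8 Tris/KCl buffer with BSA, glycerol, Tween-20; compound pinned in; FRET-FV substrate; RT 20 min; Ex320/Em430; ΔFRET vs ADEP 5.8 microM, DMSO, no enzyme.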
PINK1 expr mod – A Quantitative High throughput Screen to Identify Chemical Modulators of PINK1 Expression. PINK1 immunofluorescence, high-content cytometry, 24 h. Potency, µM (series often up to 76.6 µM), without a hit: at the top dose activation (PINK1 increase), actives largely listed as activators. 0.2% of 410,000 active; active = well fitted activation curve with a large enough effect; inconclusive = small, poorly fitted or top-dose-only effect; cell line not stated here; note: % of control where 0% means no effect; nearly all actives have a fitted effect of over 65% in size
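PINK1 protein, normally rapidly degraded, was detected by immunofluorescence after 24 hour compound treatment of a stable cell line. Titration data (5 concentrations) came from laser-scanning cytometry, with CCCP-treated wells as controls.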
Starred values were filed as active, the others as inactive; ? = inconclusive; . = no result shown; [ ] = dose if it differs, or a comment. Unless noted, calls come from the whole dose curve; as a rule, active = well fitted curve in the direction sought with a large enough effect; inconclusive = small, poorly fitted or top-dose-only effect, or another doubt; inactive = no such curve, though single readings can be large; an effect the other way counts as inactive or inconclusive. Potency is the fitted concentration of half-maximal effect.

SMILES | Epigenetic reg | RORgamma inh | Sfp inh | VP16 counter | ClpP mod | PINK1 expr mod
Cc1ccc(C)n1-c1nnc(N2CCCC(C(=O)Nc3ccccc3Br)C2)s1 (stereo not drawn) | -2% | . | . | . | 4% | 3%
COC(=O)c1sc(NC(=S)NC(=O)c2ccccc2)nc1C | 1% | ? | -5% | ? | 1% | 13%
Nc1nonc1-n1nnc(C(=O)N/N=C/c2cc(Br)ccc2O)c1CNc1ccccc1 | . | 5µM* | 11% | 7.1µM* | . | 2%
Cc1ccc(/C=C/c2onc(C)c2S(=O)(=O)N2CCC(C(=O)N3CCOc4ccc(C)cc43)CC2)cc1 | -2% | . | . | . | -18% | 0%
O=C(Oc1cccc2cccnc12)c1cccc(N2C(=O)C3C4CCC(C4)C3C2=O)c1 (stereo not drawn) | ? | 2.5µM* | 45µM* | ? | -2% | 0%
N#Cc1ccc(C(=O)Nc2nnc(-c3cccs3)o2)cc1 | 1% | 0.71µM* | 8% | 1µM* | 2% | 4%
COC(=O)CSC1=NS(=O)(=O)c2ccccc21 | 1% | -24%[0.365 µM] | 3.5µM* | . | -1% | 5%
c1csc(-c2ncc3ccccn23)c1 | -2% | 3% | -1% | 0%[0.365 µM] | 32µM* | 5%
CC1(C)CC(=O)C2=C(C1)N(c1ccccc1)C(=O)C(C(=O)OCc1ccccc1)C2 (stereo not drawn) | . | . | . | . | -2% | 0%
CCN1CCN(CCCNC(=O)c2ccc(/C=C3/Sc4ccccc4N(Cc4ccccc4F)C3=O)cc2)CC1 | -3% | ? | 50µM* | ? | -7% | -1%
COC(=O)c1c(NC(=O)Nc2ccc(Cl)cc2)sc(C)c1C | 3% | ? | -3% | -12% | -25% | 6%
CCn1c(C)c(C)c2cc(C(=O)NCc3cccc(C)c3)ccc21 | -1% | . | . | . | -8% | -1%
COc1ccc(Oc2c(C)oc3c(CN4CCOCC4)c(O)ccc3c2=O)cc1 | -1% | 17% | 21% | 1% | 32µM* | 0%
CCc1cccc(C)c1Nc1c(-c2ccc(SC)cc2)nc2sccn12 | -1% | . | . | . | -4% | 1%
Cc1ccc2[nH]c3nc(SCCN4CCOCC4)nnc3c2c1 | 0% | ? | ? | 17% | 0% | -1%
O=C(Cc1ccc(S(=O)(=O)N2CCOCC2)s1)Nc1ccccc1N1CCOCC1 | -2% | 11% | 2% | 0% | 14µM* | 2%
CC(=O)N1CCN(C(=S)c2ccc(Cl)cc2)CC1 | 2% | -13% | 7.1µM* | -14% | -6% | 0%
COc1ccc(C(=O)Nc2ccc(N(C)Cc3ccccc3)c(C(=O)O)c2)cc1 | 0% | . | . | . | 0% | -1%
COC(=O)c1c(NC(=O)CCc2ccc(C)o2)sc(C)c1C | 0% | ? | 20µM* | 13µM* | -6% | 6%
COc1ccc(-n2ncc3c(NC(C)C)ncnc32)cc1 | 0% | 11µM* | 8% | ? | -24% | -1%
COc1ccccc1-c1cc(Nc2ccn[nH]2)ncn1 | . | -8% | 7% | 30% | . | -1%
Cc1cc(=O)[nH]c2ccc([N+](=O)[O-])cc12 | . | . | . | . | -1% | .
CC(=O)N1CCC(Nc2ccc(C)cc2)CC1 | -1% | -1% | 13% | -1% | -3% | -1%
CN1C(=O)C2CCCCN2c2ccc(C(=O)NCc3ccccc3Br)cc21 (stereo not drawn) | -2% | . | . | . | -9% | 0%
COc1cc(/C=N/NC(N)=S)ccc1OCC(=O)Nc1ccc(C)c(C)c1 | 0% | 11µM* | 8% | ? | -24% | 4%
SMILES | Epigenetic reg | RORgamma inh | Sfp inh | VP16 counter | ClpP mod | PINK1 expr mod
Cc1ccccc1Oc1ncnc2oc(-c3ccccc3)cc12 | 0% | -15% | -18% | 9% | 32µM* | 1%
COc1cccc(NC(=S)N2c3ccccc3CC2C)c1 (stereo not drawn) | . | 22µM* | -6% | ? | 0% | 0%
S=c1[nH]c2ccccc2s1 | 2% | 7.9µM* | 12% | 10µM* | . | .
CCCC(=O)Nc1nnc(/C=C/c2ccc(OC)cc2)s1 | . | -29% | 10% | 25% | . | 1%
CCOC(=O)c1ccc(CC(=O)c2oc3cc(O)ccc3c2C)o1 | 0% | 7% | ? | 4% | 32µM* | 7%[38.3 µM]
O=C(CN1CCN(S(=O)(=O)c2cc(Cl)ccc2Cl)CC1)Nc1cccc(F)c1 | 1% | . | . | . | -1% | -4%
BrC(=C\c1ccccc1)/C=N/N1CCN(c2ccccc2)CC1 | 0% | ? | 45µM* | ? | . | 2%
Clc1cccc(Nc2ncnc3c2cnn3-c2ccccc2)c1 | 9% | 10µM* | ? | 22µM* | -11% | -1%
O=c1c2ccccc2c(-c2n[nH]c(=S)o2)nn1Cc1ccccc1 | -2% | 1% | 79µM* | 0% | -9% | -2%
O=C(N/C(=C\c1ccco1)C(=O)N1CCOCC1)c1ccco1 | 0% | -21% | 28µM* | -4% | . | 0%
CC(=O)c1ccc(N2CCN(C(=O)CCN3C(=S)NC(C)(C)CC3C)CC2)cc1 (stereo not drawn) | -1% | ? | 8% | 23% | 0% | 1%
O=S(c1ccccc1)C(c1ccccc1)c1ccccc1 (stereo not drawn) | . | . | . | . | 16µM* | 2%
COCCn1cc(C(=O)N2CCC(C)CC2)c2c3ccccc3n(C)c2c1=O | 1% | 17% | -3% | 2% | 16µM* | 5%[38.3 µM]
O=C(c1cccc(NS(=O)(=O)c2ccccc2)c1)N1CCCC1 | . | -31% | 11% | -9% | -2% | -1%
Cc1ccc(NC(=O)c2cc3c(-c4ccccc4)nn(-c4ccccc4)c3s2)cc1 | 1% | . | . | . | 18µM* | -1%
Cc1ccc(C2CC(=O)NC(SCCC(C)C)=C2C#N)cc1 (stereo not drawn) | -1% | -18% | 45µM* | 5% | 4% | 10%
CC(=O)c1cccc(CN2CCCC(C(=O)Nc3cccc(-n4cccn4)c3)C2)c1 (stereo not drawn) | . | -12% | 16% | 1% | 1% | 0%
O=C(NN1CCOCC1)c1cc(Cl)ccc1Cl | . | -13% | 24% | -1% | 1% | 1%
Cc1cccc(Oc2nc(CN3CCOCC3)nc3sc4c(c23)CCCC4)c1 | -1% | 11µM* | -20% | ? | -1% | 0%

Assay outcomes deposited in PubChem BioAssay by National Center for Advancing Translational Sciences (NCATS).
